PubChem BioAssay AID1942 (Johns Hopkins Ion Channel Center, 2009)
Among all 2,400 compounds or so, about 580 (24%) were called active. Only a sample is shown. Unmarked numbers belong to inactive results.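 The calls were made as follows: active = activity change at or above the mean plus 3 SD of buffer wells without dofetilide, per plate; inactive = the rest.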

What follows are compounds tested against Potassium voltage-gated channel subfamily KQT member 2 (Rattus norvegicus) (UniProt O88943) (assay: rat KCNQ2 channel activation by compounds alone, confirmation, counter-screen for hERG block protector project, cell-based, CHO, FluxOR thallium flux (AID 1942;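 also: normalized value minus buffer-control mean plus three SD of buffer wells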)). Conditions: CHO-KCNQ2 cells, FluxOR thallium flux fluorescence; at 10 µM; active compounds read high.
Sequence of Potassium voltage-gated channel subfamily KQT member 2 (Rattus norvegicus) (O88943 whole entry, looked up): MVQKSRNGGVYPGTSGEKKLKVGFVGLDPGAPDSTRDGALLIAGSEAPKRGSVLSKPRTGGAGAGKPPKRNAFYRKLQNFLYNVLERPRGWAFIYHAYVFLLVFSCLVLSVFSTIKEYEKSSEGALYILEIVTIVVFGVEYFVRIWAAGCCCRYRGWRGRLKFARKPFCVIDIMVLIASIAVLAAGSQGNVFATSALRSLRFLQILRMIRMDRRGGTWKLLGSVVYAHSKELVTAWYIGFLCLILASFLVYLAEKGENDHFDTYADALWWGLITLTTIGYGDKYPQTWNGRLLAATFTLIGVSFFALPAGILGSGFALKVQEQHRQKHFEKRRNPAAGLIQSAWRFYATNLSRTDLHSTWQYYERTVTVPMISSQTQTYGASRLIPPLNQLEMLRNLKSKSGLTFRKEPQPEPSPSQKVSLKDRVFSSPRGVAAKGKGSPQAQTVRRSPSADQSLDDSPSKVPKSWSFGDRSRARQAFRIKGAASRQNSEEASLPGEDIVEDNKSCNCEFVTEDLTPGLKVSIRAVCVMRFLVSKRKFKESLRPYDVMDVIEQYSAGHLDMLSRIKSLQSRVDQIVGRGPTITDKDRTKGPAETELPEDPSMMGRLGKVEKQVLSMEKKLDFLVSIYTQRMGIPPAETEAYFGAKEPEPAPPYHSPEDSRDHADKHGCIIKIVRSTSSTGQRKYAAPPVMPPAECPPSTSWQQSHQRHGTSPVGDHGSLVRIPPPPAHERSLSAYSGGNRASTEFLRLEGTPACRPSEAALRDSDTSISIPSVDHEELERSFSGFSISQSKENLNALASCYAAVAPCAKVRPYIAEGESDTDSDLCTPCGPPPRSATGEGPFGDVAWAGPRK

| Structure (SMILES) | activity change, less the hit threshold |
| --- | --- |
| Cc1cccc(C(=O)NNC(=S)NC(=O)c2ccccc2)c1 | -4.5% |
| COc1ccc(N2CC(C(=O)OCC(=O)Nc3ccccc3C)CC2=O)cc1 (stereo not given) | -5.6% |
| COc1ccc(-n2c(SCC#N)nnc2-c2cccnc2)cc1 | -24.2% |
| CSCC[C@H](NC(=O)Nc1ccc(C)cc1C)C(=O)O | -12% |
| COc1ccc(OC)c(S(=O)(=O)Nc2ccc(O)c3ccccc23)c1 | -22.3% |
| CC(C)(C)c1ccc(C(=O)NC(=S)N2CCCC2)cc1 | -7.6% |
| Nc1nc2n(n1)C(=O)CC(c1ccc(Cl)cc1)N2 (stereo not given) | -10.5% |
| CC(Nc1ccc(F)cc1)=[N+](C)CCNS(=O)(=O)c1ccc(Cl)cc1 | -10.9% |
| CCc1nnc(NC(=O)CCC(=O)N2CCN(C3CCCCC3)CC2)s1 | -21.4% |
| Cc1ccc(/C=C(\NC(=O)c2ccccc2)C(=O)N2CCCCC2)cc1 | -24.3% |
| C=Cc1ccc(Cn2c(=O)n(CCCOC)c(=O)c3sccc32)cc1 | -28.9% |
| CCOc1ccc2nc(/N=C/c3c(C)[nH]n(-c4ccccc4)c3=O)sc2c1 | 109% (active) |
| Cc1cccc(OCC(=O)NC2CCCc3ccccc32)c1C (stereo not given) | -34.2% |
| Oc1ccc(/C=N/Nc2nccnc2Cl)c(O)c1 | 6.2% (active) |
| CCOc1cc(N2CCOCC2)c(OCC)cc1NC(=O)Cn1nc(C)c([N+](=O)[O-])c1C | -16.6% |
| COc1cc(-c2nnc(SCC(=O)O)n2-c2ccccc2)cc(OC)c1OC | -13.9% |
| Cc1cccc(NC(=O)CN2C(=O)S/C(=C\c3ccc(-c4cccc(C(=O)O)c4C)o3)C2=O)c1 | -15.3% |
| Cc1cc(C(=O)NCc2ccc(S(N)(=O)=O)cc2)ccc1[N+](=O)[O-] | -13.6% |
| S=c1[nH]nc(CSc2nc3ccccc3s2)n1C1CCCCC1 | -2.2% |
| CC(C)C(=O)Nc1cccc(C(=O)Nc2ccccc2C(=O)O)c1 | -17.8% |
| C/C(=N/NC(=O)c1ccncc1)c1ccc2c(c1)OCO2 | -22.1% |
| CC1CCCCC1NC(=S)NC(=O)c1cccs1 (stereo not given) | 27.8% (active) |
| CC(=O)OCC1O[C@@H](O[C@@H]2C[C@H]3C(C)(C)[C@H](OC(C)=O)CC[C@]3(C)[C@H]3CC[C@]45C[C@]4(CC[C@H]5[C@@H](C)C[C@@H](O)[C@H](O)C(C)(C)O)[C@@]32C)[C@H](O)[C@@H](O)[C@@H]1O (stereo not given in full) | 1% (active) |
| CC(C)C(=O)Nc1c(-c2ccccc2F)c(=O)c2ccccc2n1C | -21.5% |
| CCC1CCCCN1C(=S)NC(=O)c1ccc([N+](=O)[O-])cc1 (stereo not given) | 32.5% (active) |

| Structure (SMILES) | activity change, less the hit threshold |
| --- | --- |
| O=C(NC(=S)N1CCN(c2c(Cl)cccc2[N+](=O)[O-])CC1)c1cccs1 | 7.2% (active) |
| CCc1nnc(NC(=O)c2cccc(S(=O)(=O)N3CCN(c4ccccc4)CC3)c2)s1 | -21.2% |
| Cc1ccc(C)c(NC(=O)CCN2C(=O)[C@@H]3Cc4ccccc4CN3C2=O)c1 | -23.4% |
| CC/C(=N\NC(=O)c1nnn(-c2nonc2N)c1-c1cccs1)c1ccccc1 | -13.9% |
| COCCNC(=O)C1CCN(S(=O)(=O)N2CCC3(CC2)OCCO3)CC1 | -21.8% |
| COc1ccc(Cl)cc1C(=O)Nc1cccnc1Cl | -15.9% |
| O=C(NC(=S)Nc1nc2ccccc2s1)c1ccco1 | 40.4% (active) |
| O=C(Nc1nnc(-c2ccccc2)o1)c1ccc(Cl)cc1 | -17.9% |
| O=C(N/N=C/c1ccc2cccc(OCc3ccccc3)c2n1)c1ccc(Br)cc1 | -9.5% |
| O=C(O)/C=C/C(=O)Nc1ccc(OC(F)(F)F)cc1 | -10.2% |
| COC(=O)c1c(NS(=O)(=O)Cc2ccccc2)sc2c1CCCC2 | 42.1% (active) |
| O=C(O)CCCCCNc1nc(=S)[nH]c2ccccc12 | -0.8% |
| O=C(O)Cc1cc(I)c(Oc2ccc(O)c(I)c2)c(I)c1 | 93.7% (active) |
| CON/C=N/C(=S)Nc1ncc(C(F)(F)F)cc1Cl | 29.7% (active) |
| N#Cc1c(N)c(C(=O)c2ccccc2)n2ccccc12 | -16.1% |
| CCn1ccnc1CN1CCCC(CO)(Cc2cccc(OC)c2)C1 (stereo not given) | -24.6% |
| N=C1S/C(=C\c2ccc(-c3cccc(Cl)c3)o2)C(=O)N1c1nccs1 | -9.5% |
| O=C(O)c1ccc(Cl)cc1Nc1nc2cc(Cl)ccc2o1 | -1.7% |
| CC(=O)NCCc1nc2cc(NC(=O)c3ccc(Cl)cc3)ccc2n1C | -14.1% |
| CC(NC(=O)NC1CCCCC1)c1ccccc1 (stereo not given) | 26.3% (active) |
| Brc1ccc(-c2csc(N3CCCCCC3)n2)cc1 | -13.8% |
| O=C(c1cc2c(s1)-c1ccccc1OC2)N1CCCC1 | -12.6% |
| O=C(NC(=S)NCCc1ccccc1)c1cccc(Cl)c1 | -22.4% |
| O=C(/C=C/c1ccccc1)CC(=O)c1ccccc1O | -15.2% |
| CCOC(=O)c1c(NC(=O)/C=C/c2ccco2)sc(C)c1C | -12% |
